Assay [1] is described as follows: stimulators of nuclear beta-catenin in C2C12, primary screen, imaging, WNT3A-conditioned medium, mouse C2C12, NPC library (AID 1117326; in the data active = nuclear beta-catenin stimulation mostly above about 4.2%, no sharp cut-off; inactive = mostly below about 10%; also: reference of the scale not given here). The settings on record: stronger effect = higher value.
Assay [2] can be described thus: stimulators of insulin release from INS-1E, primary screen, cell-based, 5 mM glucose, NPC library (AID 1117329;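 active = compound raises insulin release from rat beta cells at 5 mM glucose, no numeric limit stated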; also: reference of the scale not given here). The settings on record: rat INS-1E insulin secretion, at 10 µM, stronger effect = higher value.
A short description of assay [3]: growth inhibition of GSK3B-pretreated HCT116 cells – cell-based, CellTiter-Glo, 0.2 to 20 µM (AID 1117336;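 active = compounds lowering colon cancer cell viability after pretreatment blocking the GSK3B kinase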). The following applies: HCT116 viability after GSK3B inhibitor, at 20 µM, stronger effect = higher value. Background: In ATP-based viability assays light output follows the ATP content of the culture.
Assay [4] in a line: inhibition of endothelial tube formation, primary screen, imaging, VEGF stimulated, CD31 staining, tube area, NPC library (AID 1117340;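 active = compound that reduces growth-factor-driven endothelial tube area in a mixed cell culture, no cutoff stated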). The following applies: VEGF-stimulated ADSC/ECFC co-culture, at 10 µM, stronger effect = higher value.
Assay [5] in a line: glucagon-like peptide 1 release enhancers, primary assay, NCI-H716 cell line, NPC library (AID 1117341;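 active = compound raises GLP1 secretion from the human gut endocrine cells, with no numeric limit stated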; also: reference of the scale not given here). The settings on record: NCI-H716 cells, at 10 µM, stronger effect = higher value.
Assay [6] is described as follows: HCT116 colon cancer cell growth inhibition, primary screen, CellTiter-Glo luminescence, NPC library (AID 1117342). The settings on record: at 20 µM (top of the series).
A short description of assay [7]: CellTiter-Glo luminescent readout of SW480 viability loss, NPC library primary (AID 1117343;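 active = compounds that lower viability of the colon cancer cells in the luminescence readout, with no numeric limit stated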). The following applies: CellTiter-Glo luminescence; at 20 µM (top of the series).
A short description of assay [8]: decreased DLD-1 cellular survival, CellTiter-Glo luminescent readout, NPC compound collection, primary HTS (AID 1117346;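 active = compounds that lower survival of DLD-1 colon cancer cells in the luminescence readout, no cutoff given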). The settings on record: DLD-1 viability, CellTiter-Glo luminescence; at 20 µM (top of the series).

The source of these data is PubChem BioAssay.

Activity calls are given as the source filed them.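 The calls were made as follows, unless noted: active = compounds that lower survival of HCT116 colon cancer cells in the luminescence readout, no numeric limit stated; inactive = the rest.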

`Nc1ccc(S(=O)(=O)Nc2ccccc2)cc1`: the nuclear beta-catenin stimulation in assay [1] (at 10 µM) was 1% (inactive); in assay [1] (stimulation, at 2 µM), 0.9%. Moreover, the insulin secretion stimulation in assay [2] is -2.7% (inactive). For the same molecule, the viability decrease in assay [3] is -9.8% (inactive). Moreover, in assay [4], the tube area decrease is 10.5% (inactive). Besides, the GLP1 secretion stimulation in assay [5] was 3.7% (inactive). Also, in assay [6], the inhibition of viability is -1.7% (inactive). Further, the viability decrease (inhibition) in assay [7] is 5.2% (inactive); in assay [8], 0.95% (inactive).
For the molecule `CC(C)(C)c1nnc(NS(=O)(=O)c2ccc(N)cc2)s1`, the nuclear beta-catenin stimulation in assay [1] (at 10 µM) was 0.1% (inactive); in assay [1] (stimulation, at 2 µM) it was -1.2%. Further, the insulin secretion stimulation in assay [2] is 3.45% (inactive). The viability decrease in assay [3] was 7.2% (inactive). Also, in assay [4], the tube area decrease is -5.2% (inactive). The GLP1 secretion stimulation in assay [5] was 0.7% (inactive). Moreover, the inhibition of viability in assay [6] is -2.9% (inactive). The viability decrease (inhibition) in assay [7] was 54.4% (active); in assay [8], -5.4% (inactive).
Turning to `C=CCN1CCc2nc(N)sc2CC1`, the nuclear beta-catenin stimulation in assay [1] (at 10 µM) was 0.7% (inactive); in assay [1] (stimulation, at 2 µM), 1%. Besides, the insulin secretion stimulation in assay [2] is -0.5% (inactive). In addition, the viability decrease in assay [3] is -5.1% (inactive). For the same molecule, in assay [4], the tube area decrease was 7.1% (inactive). The GLP1 secretion stimulation in assay [5] is 0.8% (inactive). Moreover, the inhibition of viability in assay [6] is -4% (inactive). Also, the viability decrease (inhibition) in assay [7] is 2.6% (inactive); in assay [8], -3.4% (inactive).
Turning to `Oc1cc(O)cc(O)c1`, the nuclear beta-catenin stimulation in assay [1] (at 10 µM) is -0.5% (inactive); in assay [1] (stimulation, at 2 µM) it was 2.8%. Moreover, in assay [2], the insulin secretion stimulation is -1.3% (inactive). Also, in assay [3], the viability decrease was -20.3% (inactive). In addition, the tube area decrease in assay [4] was -14.9% (inactive). The GLP1 secretion stimulation in assay [5] is -1.7% (inactive). Moreover, the inhibition of viability in assay [6] is -0.5% (inactive). In addition, the viability decrease (inhibition) is 21.1% (inactive) in assay [7] and -3.4% (inactive) in assay [8].
As for `CC(C)=CCC1C(=O)N(c2ccccc2)N(c2ccccc2)C1=O`, the nuclear beta-catenin stimulation was -0.3% (inactive) in assay [1] (at 10 µM) and 0.3% in assay [1] (stimulation, at 2 µM). Besides, the insulin secretion stimulation in assay [2] was -1.2% (inactive). Moreover, the viability decrease in assay [3] is 45.1% (inactive). The tube area decrease in assay [4] was 8.8% (inactive). Also, in assay [5], the GLP1 secretion stimulation was -1.5% (inactive). Moreover, the inhibition of viability in assay [6] is -4.6% (inactive). Also, the viability decrease (inhibition) in assay [7] was 78.1% (active); in assay [8] it was 26.2% (inactive).
Take `CC12C=CC(=O)C=C1CCC1C2C(O)CC2(C)C1CCC2(O)C(=O)COP(=O)(O)O` (stereo not given): the nuclear beta-catenin stimulation was 1.1% (inactive) in assay [1] (at 10 µM) and 0.6% in assay [1] (stimulation, at 2 µM). In addition, the insulin secretion stimulation in assay [2] was 1.5% (inactive). Further, the viability decrease in assay [3] is -38.5% (inactive). The tube area decrease in assay [4] was -3.4% (inactive). The GLP1 secretion stimulation in assay [5] is -2% (inactive). In addition, the inhibition of viability in assay [6] is 1.57% (inactive). Moreover, the viability decrease (inhibition) in assay [7] was -2.1% (inactive); in assay [8], -14.4% (inactive).
As for `CCN1/C(=C/C=C/c2sc3ccccc3[n+]2CC)Sc2ccccc21`, the nuclear beta-catenin stimulation in assay [1] (at 10 µM) was 1.2% (inactive); in assay [1] (stimulation, at 2 µM), 7.5%. The insulin secretion stimulation in assay [2] is -0.5% (inactive). In addition, in assay [3], the viability decrease was 99.1% (active). Moreover, the tube area decrease in assay [4] is -349% (inactive). For the same molecule, the GLP1 secretion stimulation in assay [5] is -2.9% (inactive). Moreover, the inhibition of viability in assay [6] was 98.8% (active). Further, the values for the viability decrease (inhibition) in assay [7] and in assay [8] were 103% (active) and 102% (active), respectively.
As to `Cc1ccc(O)c(-n2nc3ccccc3n2)c1`, the nuclear beta-catenin stimulation is -0.7% (inactive) in assay [1] (at 10 µM) and -0.3% in assay [1] (stimulation, at 2 µM). In assay [2], the insulin secretion stimulation was -1.4% (inactive). Moreover, in assay [3], the viability decrease is 8.75% (inactive). The tube area decrease in assay [4] is -28.1% (inactive). Moreover, the GLP1 secretion stimulation in assay [5] is 4.2% (inactive). Also, the inhibition of viability in assay [6] is -0.8% (inactive). In addition, the values for the viability decrease (inhibition) in assay [7] and in assay [8] were 40.7% (inactive) and 13.8% (inactive), respectively.
`C#CC(C)(CC)OC(=O)c1ccccc1C(=O)O` (stereo not given): the nuclear beta-catenin stimulation is 3.1% (inactive) in assay [1] (at 10 µM) and 1.3% in assay [1] (stimulation, at 2 µM). Moreover, the insulin secretion stimulation in assay [2] was -0.2% (inactive). The viability decrease in assay [3] was -19% (inactive). For the same molecule, the tube area decrease in assay [4] is -5.2% (inactive). For the same molecule, the GLP1 secretion stimulation in assay [5] is 3.4% (inactive). In addition, the inhibition of viability in assay [6] was 5.2% (inactive). Besides, the viability decrease (inhibition) in assay [7] was 11.9% (inactive); in assay [8], -12.1% (inactive).
As to `O=S1(=O)OC(c2ccc(O)cc2)(c2ccc(O)cc2)c2ccccc21`, the nuclear beta-catenin stimulation is 0.1% (inactive) in assay [1] (at 10 µM) and -1.3% in assay [1] (stimulation, at 2 µM). Moreover, the insulin secretion stimulation in assay [2] was 0.55% (inactive). The viability decrease in assay [3] was 12.4% (inactive). The tube area decrease in assay [4] was 2.5% (inactive). For the same molecule, in assay [5], the GLP1 secretion stimulation was -0.4% (inactive). In addition, the inhibition of viability in assay [6] is 38.7% (inactive). In addition, the viability decrease (inhibition) was -9.3% (inactive) in assay [7] and 42.9% (inactive) in assay [8].
Consider `Nc1ccncc1N`, for which the nuclear beta-catenin stimulation was 0.2% (inactive) in assay [1] (at 10 µM) and 0.5% in assay [1] (stimulation, at 2 µM). Also, the insulin secretion stimulation in assay [2] was -0.7% (inactive). In addition, the viability decrease in assay [3] was -2.2% (inactive). Besides, in assay [4], the tube area decrease was -31% (inactive). Moreover, the GLP1 secretion stimulation in assay [5] is 3.3% (inactive). In addition, in assay [6], the inhibition of viability is 3.4% (inactive). In addition, the viability decrease (inhibition) in assay [7] was 7.7% (inactive); in assay [8], 6.9% (inactive).
`Cc1nc2n(c(=O)c1CCN1CCC(C(=O)c3ccc(F)cc3)CC1)CCS2`: the nuclear beta-catenin stimulation in assay [1] (at 10 µM) was 0.2% (inactive); in assay [1] (stimulation, at 2 µM), -0.8%. In assay [2], the insulin secretion stimulation was 0.2% (inactive). Besides, the viability decrease in assay [3] is 38% (inactive). Moreover, the tube area decrease in assay [4] was 14.8% (inactive). The GLP1 secretion stimulation in assay [5] was 5.4% (inactive). The inhibition of viability in assay [6] is 67.6% (active). The viability decrease (inhibition) in assay [7] was 29.6% (inactive); in assay [8], 33.5% (inactive).
Regarding `COC(=O)C(CN)c1c[nH]c2ccc(OC)cc12` (stereo not given), the nuclear beta-catenin stimulation in assay [1] (at 10 µM) is -2.2% (inactive); in assay [1] (stimulation, at 2 µM), -1%. For the same molecule, the insulin secretion stimulation in assay [2] is 2.3% (inactive). In assay [3], the viability decrease was -18.2% (inactive). For the same molecule, the tube area decrease in assay [4] was 5.7% (inactive). Also, the GLP1 secretion stimulation in assay [5] is 7.7% (inactive). Besides, the inhibition of viability in assay [6] is 8.5% (inactive). The viability decrease (inhibition) in assay [7] was 19.4% (inactive); in assay [8], 16.7% (inactive).
On to `C[C@H]1C[C@H]2[C@@H]3CCC4=CC(=O)C=C[C@]4(C)[C@@]3(Cl)[C@@H](O)C[C@]2(C)[C@@]1(O)C(=O)CO`, for which the nuclear beta-catenin stimulation in assay [1] (at 10 µM) was 0.9% (inactive); in assay [1] (stimulation, at 2 µM), 0.5%. In addition, the insulin secretion stimulation in assay [2] was 6.9% (inactive). Further, in assay [3], the viability decrease is -136% (inactive). Also, the tube area decrease in assay [4] was 14.4% (inactive). Further, the GLP1 secretion stimulation in assay [5] is -0.3% (inactive). The inhibition of viability in assay [6] was 15.8% (inactive). Also, the figures for the viability decrease (inhibition) in assay [7] and in assay [8] were 70.7% (active) and 13.2% (inactive), respectively.
On to `CCOC(=O)C(C#N)=C(c1ccccc1)c1ccccc1`, for which the nuclear beta-catenin stimulation in assay [1] (at 10 µM) was 0.9% (inactive); in assay [1] (stimulation, at 2 µM), 1.8%. The insulin secretion stimulation in assay [2] was 6.6% (inactive). In assay [3], the viability decrease was -0.55% (inactive). Further, the tube area decrease in assay [4] is 2.6% (inactive). For the same molecule, the GLP1 secretion stimulation in assay [5] is -0.1% (inactive). In addition, in assay [6], the inhibition of viability was 26.4% (inactive). Further, the viability decrease (inhibition) is 18.9% (inactive) in assay [7] and 15.2% (inactive) in assay [8].
